Experimental data as given in the supplement of paper PMC4894684.
Where a name gives a salt, the structure may show the parent alone. ± gives the standard deviation of the averaged measurements.

The compounds below were run on Toxoplasma gondii RH (in HFF) (assay: parasite growth relative to the screen mean (all compounds = 100%); higher = less inhibition of parasite growth). Conditions: 5 µM; 72 h; oxygen 21 %.
Outline: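 Values give growth relative to the screen mean. The screen mean (all compounds) is set at 100%, and two screens were averaged. Compounds at 5 µM final were placed on confluent human foreskin fibroblasts, which were infected within 2 h with RH β-Gal–GFP Toxoplasma (MOI 1:5) and kept 72 h at 21% O2 before a CPRG β-Gal readout against in-plate standard curves.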

| SMILES | parasite growth [%] |
| --- | --- |
| c1cc2c3c(c1)c1c(n3CCNC2)CCCC1 [WAY 629 hydrochloride] | 130 ± 4 |
| C=C[C@@]1(C)CC(=O)[C@]2(O)[C@@]3(C)[C@@H](O)CCC(C)(C)[C@@H]3[C@H](O)[C@H](OC(C)=O)[C@@]2(C)O1 [Forskolin] | 116 ± 2.3 |
| CS(=O)(=O)c1ccc(-c2cc(Br)sc2-c2ccc(F)cc2)cc1 | 47.5 ± 14 |
| COC(=O)C1=C(C)NC(C)=C(C(=O)OC)C1c1ccccc1[N+](=O)[O-] [Nifedipine] | 110 ± 36 |
| CCOC(=O)c1cnc2c(cnn2CC)c1NN=C(C)C [Etazolate hydrochloride] | 127 ± 21 |
| CNc1cc(OC)c(C(=O)NC2CCN(Cc3ccccc3)C2C)cc1Cl (stereo not drawn) [Nemonapride] | 95.4 ± 2.2 |
| Oc1ccc(-c2nc3cc(O)cc(Br)c3o2)cc1 | 134 ± 20 |
| COc1cc(N)c(Cl)cc1C(=O)CCC1CCN(CCNS(C)(=O)=O)CC1 | 74.1 ± 2.4 |
| CC(C)NCC(O)COc1ccc(CC(N)=O)cc1 (racemic) [(RS)-Atenolol] | 103 ± 7.6 |
| CC(C)NCC(O)COc1cccc2ccccc12 (stereo not drawn) [Propranolol hydrochloride] | 99.4 ± 14 |
| COC(=O)[C@H]1[C@H]2C[C@@H]3c4[nH]c5cc(OC)ccc5c4CCN3C[C@H]2C[C@@H](OC(=O)c2cc(OC)c(OC)c(OC)c2)[C@@H]1OC [Reserpine] | 78.4 ± 47 |
| NCCCCCCCCCCNS(=O)(=O)c1cccc2c(Cl)cccc12 [A-7 hydrochloride] | 142 ± 17 |
| O=C1CC2(CCCC2)CC(=O)N1CCNCC1COc2ccccc2O1 (stereo not drawn) | 152 ± 13 |
| c1ccc(CN2CCC3(CCc4ccccc43)CC2)cc1 [L-693,403 maleate] | 135 ± 10 |
| CNC(=O)[C@H]1O[C@@H](n2cnc3c(NCc4cccc(I)c4)ncnc32)[C@H](O)[C@@H]1O | 117 ± 14 |
| CCCCC1CCC(c2nc(-c3ccncc3)no2)CC1 (stereo not drawn) | 81.9 ± 14 |
| CN(CCOc1ccc(C[C@H](Nc2ccccc2C(=O)c2ccccc2)C(=O)O)cc1)c1ccccn1 | 30 ± 17 |
| CC1CCN=C(N)S1 (stereo not drawn) [AMT hydrochloride] | 70.6 ± 8.5 |
| C#CCN1C(C)=C(C(=O)OC)C(c2cccc([N+](=O)[O-])c2)C(C(=O)OCC)=C1C (stereo not drawn) | 157 ± 2.2 |

| SMILES | parasite growth [%] |
| --- | --- |
| Nc1nnc(Sc2ncc([N+](=O)[O-])s2)s1 | 116 ± 26 |
| COc1ccc(CCN(C)CCc2ccc(OC)c(OC)c2)cc1OC [YS-035 hydrochloride] | 136 ± 23 |
| N#C/C(=C\c1ccc(O)c(O)c1)C(=O)NCCCc1ccccc1 | 154 ± 16 |
| CC(C)c1ccccc1S(=O)(=O)c1cc(N)c2ncccc2c1[N+](=O)[O-] | 88.4 ± 2.1 |
| C=C1/C(=C\C=C2/CCC[C@]3(C)[C@@H]([C@H](C)/C=C/[C@@H](O)C4CC4)CC[C@@H]23)C[C@@H](O)C[C@@H]1O [Calcipotriol] | 81.2 ± 8.2 |
| Cc1[nH]c(/C=C2\C(=O)Nc3ccc(S(=O)(=O)Cc4c(Cl)cccc4Cl)cc32)c(C)c1C(=O)N1CCC[C@@H]1CN1CCCC1 | < 0 |
| N#C/C(=C(/N)Sc1ccc(N)cc1)c1ccccc1C(F)(F)F | 113 ± 29 |
| CN[C@H]1CC[C@@H](c2ccc(Cl)c(Cl)c2)c2ccccc21 [Sertraline hydrochloride] | 29.3 ± 4.4 |
| CC1=C(CC(=O)O)c2cc(F)ccc2/C1=C\c1ccc([S+](C)[O-])cc1 (stereo not drawn) [Sulindac] | 183 ± 34 |
| Cc1c(C(=O)NN2CCOCC2)nn(-c2ccc(Cl)cc2Cl)c1-c1ccc(I)cc1 | 88.1 ± 20 |
| Cc1ccc(/C=N/NC(=O)c2ccccc2Oc2ccccc2)o1 | 72.7 ± 4.9 |
| Oc1cc2c(cc1O)CN(C(=S)NCCc1ccc(Cl)cc1)CCC2 [Capsazepine] | 150 ± 30 |
| COc1cc(N)c(Cl)cc1C(=O)OCCCN1CCCCC1 | 109 ± 2.2 |
| Cc1c(OCC(F)(F)F)ccnc1C[S+]([O-])c1nc2ccccc2[nH]1 (stereo not drawn) [Lansoprazole] | 124 ± 9.3 |
| O=C(c1ccc(F)cc1)C1CCN(CCn2c(=S)[nH]c3ccccc3c2=O)CC1 [Altanserin hydrochloride] | 135 ± 6.3 |
| CC12CC3CC(C)(C1)CC(N)(C3)C2 [Memantine hydrochloride] | 123 ± 4.8 |
| CC1=NN(c2ccccc2)C(=O)C1 | 133 ± 8.7 |
| CCc1ccc2c(-c3cccc(Cl)c3)nc(=O)n(CC)c2n1 | 152 ± 17 |
| CC(=N)NCCCC[C@H](N)C(=O)O [L-NIL hydrochloride] | 130 ± 15 |
